The list is not random: actives were taken first. Their share in the collection is about 3.2%.
ALOX12 inhib = inhibitors of human 12-lipoxygenase (ALOX12) | P18054 | purified 12-hLO, xylenol orange hydroperoxide absorbance | Potency, µM (highest dose often 57.1 µM), for inactives: top-dose activity change, negative = inhibition, actives largely listed as inhibitors | 150,000 tested, 0.12% active | AID 1452; note: potency is the fitted concentration of half-maximal effect; nearly all actives have a fitted effect of over 55% in size
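Xylenol orange chromogenic assay: hydroperoxide from 12hLO oxidises Fe(II), giving red-shifted Fe(III)-XO absorbance. Conditions: 150 nM enzyme, 40 uM arachidonic acid, 25 mM Hepes pH 7.0, 0.01% Triton X-100, 30 min, room temperature.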
15-hLO-2 inh = inhibitors of human 15-lipoxygenase 2 (ALOX15B) | O15296 | purified 15hLO-2, xylenol orange hydroperoxide absorbance | Potency, µM (titrated, usually from 57.1 µM), for inactives: top-dose activity change, negative = inhibition, hits mostly inhibitors | 110,000 tested, 0.56% active | AID 881; note: potency is the fitted concentration of half-maximal effect; nearly all actives have a fitted effect of over 60% in size
Target sequence (O15296 whole entry, looked up): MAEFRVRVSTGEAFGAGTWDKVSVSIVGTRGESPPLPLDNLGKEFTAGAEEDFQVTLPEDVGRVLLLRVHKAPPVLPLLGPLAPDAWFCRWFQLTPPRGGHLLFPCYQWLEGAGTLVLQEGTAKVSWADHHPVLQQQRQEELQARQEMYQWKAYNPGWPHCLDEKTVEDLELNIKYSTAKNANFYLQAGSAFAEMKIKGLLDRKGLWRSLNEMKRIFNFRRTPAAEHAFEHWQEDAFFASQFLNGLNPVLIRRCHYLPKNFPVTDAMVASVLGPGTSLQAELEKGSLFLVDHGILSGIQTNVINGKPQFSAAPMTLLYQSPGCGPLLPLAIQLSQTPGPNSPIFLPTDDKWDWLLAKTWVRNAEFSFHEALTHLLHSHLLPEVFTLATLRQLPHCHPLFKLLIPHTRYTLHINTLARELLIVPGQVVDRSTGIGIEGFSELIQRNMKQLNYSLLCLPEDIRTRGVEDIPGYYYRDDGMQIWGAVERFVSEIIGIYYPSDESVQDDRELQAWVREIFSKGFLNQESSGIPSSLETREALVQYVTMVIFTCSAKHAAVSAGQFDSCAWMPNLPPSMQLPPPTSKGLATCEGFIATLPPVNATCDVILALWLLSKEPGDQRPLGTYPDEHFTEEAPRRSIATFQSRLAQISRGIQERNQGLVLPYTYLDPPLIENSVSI
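Screening format was qHTS against 50 nM purified 15hLO-2 in Hepes pH 7.5 with detergent. Activity follows hydroperoxide formation from 45 uM arachidonic acid, measured as 573:405 nm absorbance ratio of the ferric-xylenol orange complex.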
PNC assembly inh = inhibitors of perinucleolar compartment assembly; PC3M PTB-GFP, PNC prevalence imaging, 16 h; stronger effect = lower value; activity change (PNC), negative = inhibition, % at 10 µM; 140,000 tested, 3.1% active;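 active = readout at or below -70, meaning at least 70% loss of cells showing the perinucleolar compartment, a nuclear body marking cancer cells; inconclusive = readout between -30 and a set limit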;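 note: plate controls were DMSO wells for no effect and camptothecin positive control wells for full effect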
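PC3M cells stably expressing PTB-GFP, 750–1000 cells/well, treated 16 h at 37 °C with compound (23 nl of library stock), in duplicate. After paraformaldehyde fixation and Hoechst stain, imaged at 20x; PNC prevalence scored by image analysis.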
Starred values were filed as active, the others as inactive; ? = inconclusive; / = not tested or not shown; [ ] = dose if it differs, or a comment. Unless noted, calls come from the whole dose curve; as a rule, active = well fitted curve in the direction sought with a large enough effect; inconclusive = small, poorly fitted or top-dose-only effect, or another doubt; inactive = no such curve, though single readings can be large; an effect the other way counts as inactive or inconclusive. Unless noted, % is set by controls: 0 for no effect and ±100 for the full control effect.

SMILES	ALOX12 inhib	15-hLO-2 inh	PNC assembly inh
Nc1ccc(N=Nc2ccccc2)c(N)c1	-9%	-22%	/
Cc1cc(C)n2cc(CSc3nnc(-c4ccccc4)o3)nc2n1	-4%	-2%	-13
CC(=O)c1sc(N/N=C\c2ccc(Br)cc2)nc1C	-5%	/	49
Cc1oc2ccc(NS(=O)(=O)c3cccc4cccnc34)cc2c1C(=O)OC(C)C	-4%	/	23
O=C(COC(=O)CC12CC3CC(CC(C3)C1)C2)Nc1ncc(Cl)cc1Cl	0%	-13%	-19
Cc1ccc(C)c(Cc2c(C)nc3c(C(=O)NCc4ccc5c(c4)OCO5)cnn3c2C)c1	9%	-1%	-92*
O=C(O)c1ccccc1NS(=O)(=O)c1ccc(Cl)c(Cl)c1	-3%	/	/
COC(=O)c1ccc(C(NC(=O)OCc2ccccc2)/C(F)=C/[C@@H](C)C(=O)NCCO)cc1 (stereo partly specified)	1%	2%	/
CCOc1ccc(NC(=O)C(C)Oc2ccccc2C(=O)Nc2cccc(Cl)c2Cl)cc1 (stereo unspecified)	-11%	6%	-110*
O=C1C=CC(=O)c2c(O)c(Cl)c(Cl)c(O)c21	?	0%	/
COCC(=O)N1CCC[C@@]2(CCN(c3ncccn3)C2)C1	-1%	-3%	/
COc1ccc(CCC(N)=O)cc1OC	3%	-9%	?
Cc1ccc(C(=O)OCc2cc3ccccc3[nH]c2=O)cc1	-4%	-5%	-23
CCN1C(=O)/C(=C\N2CCCCCC2)SC1=S	-16%	-19%	14
CCOC(=O)c1ccc(NC(=S)NCCC2=CCCCC2)cc1	25µM*	/	-10
Cc1cccc(Nc2nnc(SCC(=O)Nc3ccccc3[N+](=O)[O-])s2)c1C	-6%	/	65
N#Cc1nc(-c2cccc3ccccc23)oc1N1CCCCC1	-3%	8%	49
CCOC(=O)c1cccc(NC(=O)N[C@@H](C)C(=O)OC)c1	-8%	8%	15
COC(=O)C1=C(C)NC(C)=C(C(=O)OCCN(C)Cc2ccccc2)C1c1cccc([N+](=O)[O-])c1 (stereo unspecified)	2%	42%	21
COc1ccc(OCCCC(=O)Nc2nncs2)cc1	1%	/	-100*
COc1cc(/C=N/Nc2cccc(C)c2)ccc1OC(=O)c1ccco1	-16%	/	57
COC(=O)[C@@]1(Cc2ccc(F)cc2)[C@H]2c3cc(C(=O)N(C)C)n(CCN4CCOCC4)c3C[C@H]2CN1C(=O)c1ccccc1	5%	16%	/
CN(C(=O)COC(=O)c1cc(NS(=O)(=O)c2cc([N+](=O)[O-])ccc2Cl)ccc1O)C1CCCCC1	3%	/	-95*
O=C(N/N=C/c1cccs1)c1cc(-c2ccncc2)nc2ccccc12	0%	/	-109*
COc1cc(/C=N/NC(N)=S)ccc1OCC(=O)Nc1ccc(C)c(C)c1	-19%	?	10
SMILES	ALOX12 inhib	15-hLO-2 inh	PNC assembly inh
Cc1ccc(NC(=O)C(C)OC(=O)c2ccc(NS(=O)(=O)c3ccc(F)c(F)c3)cc2)cc1 (stereo unspecified)	-1%	/	-27
c1ccc2sc(SN3CCOCC3)nc2c1	-4%	20µM*	?
Clc1ccc(N2COC3c4cccc5cccc(c45)C32)cc1 (stereo unspecified)	2%	/	-100*
CCCCn1c(=O)c2c(c3ccccc31)OCC(=O)N2	4%	-2%	19
C[C@H](CCC(=O)O)[C@H]1CC[C@]2(C)[C@@H]3C(=O)C[C@H]4C(C)(C)[C@@H](O)CC[C@]4(C)[C@H]3C(=O)C[C@@]12C	1%[11.4 µM]	-1%[11.4 µM]	/
COC(=O)N1CCC2(CC1)CN(c1ccccn1)C2	3%	-7%	/
Cc1cccc(NC(=S)NC2CC3CCCC(C2)N3Cc2cccs2)c1C (stereo unspecified)	-4%	-15%	70
Cc1cc2ccccn2c1C(=O)c1ccncc1	-6%	-6%	48
N#Cc1ccc(-n2nccc2-c2cnc3n(c2=O)CCS3)cc1	0%	3%	0
N#C/C(=C/c1ccc(Br)o1)C(N)=O	-1%	/	-87*
Cc1ccc(S(=O)(=O)CCSc2nc(C)cc(C(F)(F)F)c2C#N)cc1	1%	/	-119*
CC(Sc1nc(-c2ccccc2)cs1)C(=O)Nc1ccc(Cl)cn1 (stereo unspecified)	-2%	/	-21
Cc1occc1C(=O)Nc1sc2c(c1C(N)=O)CCCCC2	-7%	-29%	-23
CSCCC(NC(=O)c1cccc(C)c1)C(=O)OCC(=O)NC(=O)c1cccn1C (stereo unspecified)	0%	/	-11
CCOc1nc(SCCOc2ccc(C)cc2)nc(N(C)C)n1	-10%	/	-16
CCCCSc1nnc(NC(=O)CCc2ccccc2)s1	3%	-3%	-81*
COc1ccc(C(=O)OCCN2CCOCC2)cc1	-2%	/	-100*
CCCOc1c(Br)cc(C2C3=C(CCCC3=O)N(C)C3=C2C(=O)CCC3)cc1OC	-5%	/	-98*
Cc1cc(=O)n2nc(N3CCCC(C(=O)N4CCN(c5ccccc5)CC4)C3)sc2n1 (stereo unspecified)	-1%	-2%	-117*
CCOC(=O)C(C(=O)OCC)C1CCS(=O)(=O)C1 (stereo unspecified)	-6%	/	-100*
O=S(=O)(Nc1cccc2cn[nH]c12)c1ccc(F)cc1	-5%	-5%	36
Cc1oc(-c2ccccc2F)nc1CN1CCC(C(=O)NCCC2=CCCCC2)CC1	-6%	50%	-18
CCCCn1c(CN2CCN(C(=O)c3ccco3)CC2)nc2c1c(=O)n(C)c(=O)n2C	0%	/	-2
CCC(=NCCc1c(C)[nH]c2ccc(C)cc12)C1=C(O)CC(c2ccccc2)CC1=O (stereo unspecified)	-7%	/	-116*
CCCn1c(N)c(C(=O)CSc2nnc(Cc3ccccc3)o2)c(=O)n(C)c1=O	29%	/	-100*
SMILES	ALOX12 inhib	15-hLO-2 inh	PNC assembly inh
CCOC(=O)c1ccccc1NC(=O)c1ccccc1SC	-24%	-12%	-80*
COc1ccc(-c2csc(Cc3nnc4n3CCCCC4)n2)cc1	-1%	4%	?
O=C(CCN1C(=O)C2CC=C(Cl)CC2C1=O)NCc1ccco1 (stereo unspecified)	-4%	-1%	37
Cc1ccc(SCc2cn3cccnc3n2)cc1	-4%	-9%	-29
O=C(NC1CCCC1)C(c1ccc(F)cc1)N(Cc1ccccc1Cl)C(=O)CCl (stereo unspecified)	-3%	/	19
COc1cc2c(cc1OC)CN(CC(=O)Nc1ccc(C)cc1)CC2	2%	11%	-89*
Cc1cccc(-c2nnc3n2N=C(c2ccc(Br)cc2)CS3)c1	0%	0%	9
O=C(O)CSc1cccc[n+]1[O-]	-5%	14%	4
CN(c1ccccc1C(=O)Nc1ccc2c(c1)OCO2)S(C)(=O)=O	-1%	/	-100*
CC(C)(C)NC[C@H](O)COc1cccc2c1CCC(=O)N2	-1%[25.6 µM]	-2%[25.6 µM]	/
COc1ccc2[nH]c(=O)c(CN(Cc3ccco3)C(c3nnnn3Cc3ccccc3)C(C)C)cc2c1 (stereo unspecified)	-12%	0%	-9
CC(C)C(=O)NC(=S)Nc1ccccc1C(=O)NC1CCCCC1	-10%	/	-114*
CCNc1nc(NCC)nc(SCCOc2ccc(C)cc2)n1	1%	/	-113*
COc1ccc(S(=O)(=O)NC2(C(F)(F)F)N=C(c3ccccc3)NC2=O)cc1 (stereo unspecified)	0%	/	-113*

From PubChem
